This note sets out measurements from PubChem BioAssay (NCATS).

The target of assay [1] is Lysosomal acid glucosylceramidase (Homo sapiens) (UniProt P04062). The assay can be described thus: Glucocerebrosidase-p2 (AID 348; in the data active = potency below about 10 µM; note: potency is the fitted concentration of half-maximal effect). The conditions noted are these: purified GBA, blue fluorogenic substrate, 40 min. In a few lines: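 Normal human glucocerebrosidase (0.2 nM) with blue fluorogenic substrate (80 uM final) in citrate/phosphate pH 5.9 with 10mM sodium taurocholate, 0.01% tween-20; 40 min RT, NaOH/glycine stop; fluorescence Ex 365/Em 440; AC50 from a titration from 0.6 nM upwards.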
Sequence of Lysosomal acid glucosylceramidase (Homo sapiens) (P04062 whole entry, looked up): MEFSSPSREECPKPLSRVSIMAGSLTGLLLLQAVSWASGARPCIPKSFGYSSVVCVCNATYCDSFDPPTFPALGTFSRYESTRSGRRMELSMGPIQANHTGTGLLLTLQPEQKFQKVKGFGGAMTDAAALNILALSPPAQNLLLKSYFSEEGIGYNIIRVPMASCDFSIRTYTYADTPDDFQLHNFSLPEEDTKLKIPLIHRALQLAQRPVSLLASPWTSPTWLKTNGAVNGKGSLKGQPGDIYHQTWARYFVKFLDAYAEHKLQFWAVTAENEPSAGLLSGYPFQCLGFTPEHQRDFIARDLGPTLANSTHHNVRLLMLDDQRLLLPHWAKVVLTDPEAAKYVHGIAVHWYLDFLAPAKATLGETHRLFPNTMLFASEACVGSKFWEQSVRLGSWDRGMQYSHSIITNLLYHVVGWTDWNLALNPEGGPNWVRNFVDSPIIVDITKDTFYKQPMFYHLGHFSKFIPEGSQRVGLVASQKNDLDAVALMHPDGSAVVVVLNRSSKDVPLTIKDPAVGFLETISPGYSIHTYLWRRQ

Assay [2] is described as follows: AP1 Signaling Pathway (AID 357). Note: % is set by controls: 0 for no effect and ±100 for the full control effect. The conditions noted are these: ME-180 AP-1-bla reporter, EGF-induced, beta-lactamase ratio, 5 h; series mostly up to 17.2 µM. In short, it runs like this: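 Cells are seeded overnight, exposed to compound titrations and an EC50 level of EGF for 5 hours at 37 °C, then loaded with CCF4 dye for 2.5 hours. Beta-lactamase activity under the AP-1 element is read as a blue/green ratio.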

Assay [3] has as its target Cytochrome P450 1A2 (Homo sapiens) (UniProt P05177). The assay can be described thus: p450-cyp1a2 (AID 410; calls by dose curve; note: potency is the fitted concentration of half-maximal effect;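 for activity change, negative = inhibition: -100% = full effect of reference inhibitor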). The conditions noted are these: recombinant CYP1A2, luciferin-ME demethylation, luminescence; series mostly up to 25.6 µM. In a few lines:
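Read-out is luminescence from luciferin produced by CYP1A2 demethylation of Luciferin-ME (100uM, at Km). Detection reagent stopped the 60 min NADPH-dependent reaction; signals were normalized to 57 uM furafylline.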

A short description of assay [4]: Stat Signaling Pathway (AID 446).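 Note: ME-180 cervical cancer cells given 40 pM IL-6 alongside compound; SIE-controlled beta-lactamase reporter measured as 460/530 nm FRET emission ratio; % is set by controls: 0 for no effect and ±100 for the full control effect.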 The conditions noted are these: ME-180 SIE beta-lactamase reporter, IL-6 stimulated, 5 h; series mostly up to 17.2 µM. In short, it runs like this: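 FRET read-out (405 nm excitation, 460/530 nm emission) of a beta-lactamase reporter under a STAT-inducible element in ME-180 cervical carcinoma cells. Cells with compound receive 40 pM IL-6 for 5 h. Values are normalised to AC90 stimulation and AC90 JAK-inhibitor controls.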

Assay [5] concerns the target Glucocorticoid receptor (Homo sapiens) (UniProt P04150). The assay is described as follows: GR-EFC Redistribution (AID 451; calls by dose curve; note: potency is the fitted concentration of half-maximal effect). The conditions noted are these: CHO-K1 GR-EFC translocation, beta-gal luminescence, 2 h. In short, it runs like this:
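Translocation of GR-ED fusion to nuclear EA restores b-gal, read by luminescence after 1 h room-temperature detection. Engineered CHO-K1 biosensor cells, 1,000/well, exposed 2 h at 37 C to titrations up to 46 uM final.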

The target of assay [6] is Mitogen-activated protein kinase 10 (Mus musculus) (UniProt Q61831). The assay is described as follows: JNK3 AlphaScreen Assay (AID 530).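 Note: kinase came from lysate of stimulated human HepG2 cells; signal reports phosphorylation of biotinylated GST-cJun 1-79 at Ser73 with 10 µM ATP; % is set by controls: 0 for no effect and ±100 for the full control effect.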 The conditions noted are these: JNK3 lysate, c-Jun phosphorylation; series mostly up to 57.1 µM. In short, it runs like this:
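Kinase buffer: 20 mM Tris-HCl pH 7.6, 10 mM MgCl2, 1 mM DTT, 0.1 mM Na3VO4, 0.01% Tween-20; ATP 10 uM. Substrate biotin-GST-cJun(1-79), enzyme from activated HepG2 lysates. Detection by Ser73 phospho-antibody AlphaScreen.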

The target of assay [7] is 3',5'-cyclic-AMP phosphodiesterase 4B (Homo sapiens) (UniProt Q07343). The assay can be described thus: qHTS Assay for Inhibitors of PDE-IV (AID 607; active = well fitted activation curve with a large enough effect in the main read-out, with a control signal flat, not every such curve was filed as active; note: % of control where 0% means no effect). The conditions noted are these: HEK293 ACTOne CNG channel cells, membrane potential fluorescence; series mostly up to 22.9 µM. In a few lines:
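Cell-based read-out of cAMP via a modified cyclic nucleotide-gated channel and membrane potential dye (535/590 nm) in HEK293 cells expressing PDE4 endogenously. Compounds tested up to 22.9 uM final; 100 uM RO 20-1724 reference.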
A general note: In qHTS, concentration-response curves come from the screen itself.

Assay [8] concerns the target Cytochrome P450 3A4 (Homo sapiens) (UniProt P08684). The assay can be described thus: qHTS Assay for Activators of Cytochrome P450 3A4 (AID 885; active = well fitted curve in the direction sought with a large enough effect; an effect the other way counts as inactive or inconclusive; note: nearly all actives have a fitted effect of over 65% in size). The conditions noted are these: recombinant CYP3A4, Luciferin-PPXE luminescence, 60 min; series mostly up to 57.1 µM. In short, it runs like this: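 Luminescent readout of luciferin formed from 25 uM Luciferin-PPXE (KM level) by 20 nM CYP3A4 in 200 mM KPO4, with 60 min NADPH-driven reaction at room temperature after 10 min compound exposure. Ketoconazole (57 uM) defined 100% inhibition.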

Assay [9] is described as follows: qHTS Assay for Lipid Storage Modulators (AID 1519; calls by dose curve). The conditions noted are these: Drosophila S3 cells, BODIPY lipid droplet/cell ratio, laser cytometry, cells loaded with oleic acid; for activity change, negative = inhibition: at 57.5 µM (top of the series). In a few lines:
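Cells seeded at 5,000 per well were treated with compounds over a concentration series and loaded with oleic acid (400 uM, as added). Lipid droplet fluorescence (488 nm excitation, 500-530 nm channel) was read by laser-scanning cytometry and normalized to 20 uM Triacsin C.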

Assay [10] can be described thus: Primary qHTS for small molecule stabilizers of the endoplasmic reticulum resident proteome: Secreted ER Calcium Modulated Protein (SERCaMP) assay (AID 1508630; active = well fitted curve in the direction sought with a large enough effect; an effect the other way counts as inactive or inconclusive; note: % is set by controls: 0 for no effect and ±100 for the full control effect). The conditions noted are these: SH-SY5Y GLuc-SERCaMP (Gaussia luciferase released on ER calcium loss) secretion, thapsigargin, luminescence; series mostly up to 38.4 µM. In short, it runs like this:
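The SH-SY5Y reporter protocol was run at 3 concentrations up to 38.3 uM (primary) or 11 concentrations (follow-up): 16 h compound, 100 nM thapsigargin for 4 h, then extracellular luciferase luminescence.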

Assay [11] has as its system HIV-1 nucleocapsid protein NCp7 (binding to TG oligonucleotide). The assay can be described thus: HIV Nucleocapsid (AID 346; call rule not given here;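 note: potency is the fitted concentration of half-maximal effect; potency is for inhibitors that block NC binding and lower polarization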). The conditions noted are these: HIV-1 NC / fluorescein-TGTGTGTG probe, fluorescence polarization. In a few lines:
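HIV-1 NC (100 nM) binding to fluorescein-labelled ssDNA TG4xF (10 nM) in Hepes pH 7.5, 250mM NaCl, 1uM ZnCl2, TCEP and 2-mercaptoethanol; compounds pin-transferred, 1 hr room temperature, fluorescence polarization read on CCD imager.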
On the technique in general: Fluorescence polarisation rises when a labelled molecule tumbles more slowly, as on binding a larger partner.

The nature of assay [12]: NFAT Signaling Pathway (AID 444). The conditions noted are these: Jurkat NFAT-bla M1, carbachol, beta-lactamase ratio, 5 h; at 7.69 µM (top of the series). In a few lines:
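Read-out: CCF4 FRET ratio (460 nm/530 nm) after 1 h RT dye loading, used for %activity and AC50 from titration series. Cells: Jurkat NFAT-β-lactamase/M1 line, treated with compound plus 1 uM carbachol for 5 h, 37 °C.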

For assay [13], the target named is Cytochrome P450 3A4 (Homo sapiens) (UniProt P08684). The assay is described as follows: qHTS Assay for Inhibitors and Substrates of Cytochrome P450 3A4 (AID 884; active = well fitted curve in the direction sought with a large enough effect; an effect the other way counts as inactive or inconclusive; note: nearly all actives have a fitted effect of over 50% in size; note: potency is the fitted concentration of half-maximal effect). The conditions noted are these: recombinant CYP3A4, Luciferin-PPXE luminescence; series mostly up to 57.1 µM. In short, it runs like this: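 Luminescent readout of luciferin produced by CYP3A4 (20 nM) dealkylation of Luciferin-PPXE, 25 uM (its KM). NADPH-driven reaction ran 60 min at RT after 10 min compound preincubation; data scaled to 57 uM ketoconazole as 100% inhibition.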
Sequence of Cytochrome P450 3A4 (Homo sapiens) (P08684 whole entry, looked up): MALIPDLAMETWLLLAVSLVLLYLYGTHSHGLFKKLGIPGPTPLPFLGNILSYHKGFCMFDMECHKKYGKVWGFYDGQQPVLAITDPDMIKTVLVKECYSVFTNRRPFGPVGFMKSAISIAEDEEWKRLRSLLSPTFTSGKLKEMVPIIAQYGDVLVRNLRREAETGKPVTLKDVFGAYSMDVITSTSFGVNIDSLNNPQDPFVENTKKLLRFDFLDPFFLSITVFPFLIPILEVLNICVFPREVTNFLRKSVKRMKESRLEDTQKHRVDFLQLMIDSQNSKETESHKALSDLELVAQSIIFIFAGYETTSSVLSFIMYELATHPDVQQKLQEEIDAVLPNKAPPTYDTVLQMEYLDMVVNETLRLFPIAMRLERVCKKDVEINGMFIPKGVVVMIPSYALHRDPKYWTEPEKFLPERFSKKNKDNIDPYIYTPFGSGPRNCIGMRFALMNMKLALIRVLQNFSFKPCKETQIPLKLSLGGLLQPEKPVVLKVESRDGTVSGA

For assay [14], the target named is Cytochrome P450 2D6 (Homo sapiens) (UniProt P10635). The assay is described as follows: qHTS Assay for Inhibitors and Substrates of Cytochrome P450 2D6 (AID 891; active = well fitted curve in the direction sought with a large enough effect; an effect the other way counts as inactive or inconclusive; note: nearly all actives have a fitted effect of over 60% in size; note: potency is the fitted concentration of half-maximal effect). The conditions noted are these: recombinant CYP2D6, luciferin-ME EGE luminescence; series mostly up to 57.1 µM. In short, it runs like this: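 Luminescent read-out of luciferin formed by 5 nM human CYP2D6 demethylating 30 uM Luciferin-ME EGE (Km level) over 60 min at room temperature after NADPH regeneration addition. Data normalized to full inhibition by 1.43 uM quinidine.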
Sequence of Cytochrome P450 2D6 (Homo sapiens) (P10635 whole entry, looked up): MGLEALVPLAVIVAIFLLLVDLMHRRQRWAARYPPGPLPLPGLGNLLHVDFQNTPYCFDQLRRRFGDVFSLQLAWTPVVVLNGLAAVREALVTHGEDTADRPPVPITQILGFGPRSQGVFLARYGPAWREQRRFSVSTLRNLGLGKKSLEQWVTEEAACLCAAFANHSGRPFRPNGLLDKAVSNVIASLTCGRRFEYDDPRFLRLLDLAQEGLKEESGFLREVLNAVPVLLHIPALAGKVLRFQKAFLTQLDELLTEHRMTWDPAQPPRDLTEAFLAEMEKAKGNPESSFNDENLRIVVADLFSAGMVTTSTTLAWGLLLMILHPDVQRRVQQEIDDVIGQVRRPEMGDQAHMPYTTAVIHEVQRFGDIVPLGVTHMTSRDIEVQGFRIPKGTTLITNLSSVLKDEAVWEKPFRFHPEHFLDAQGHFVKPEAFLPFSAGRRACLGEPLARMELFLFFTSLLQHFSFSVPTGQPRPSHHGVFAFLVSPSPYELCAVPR

Assay [15] in a line: qHTS Assay for Identification of Small Molecule Agonists for Hypoxia Response Element Signaling Pathway (AID 914; active = well fitted activation curve with a large enough effect in the signal ratio, with a control signal flat, not every such curve was filed as active; the % refers to the signal ratio; note: % of control where 0% means no effect). The conditions noted are these: ME-180 (cervical carcinoma) HRE-bla reporter, beta-lactamase ratio, CoCl2, 17 h; activation: stronger effect = higher value. In short, it runs like this:
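ME-180 cells carrying an HRE-driven beta-lactamase reporter were treated with compounds in a titration series plus an EC50 level of CoCl2 for 17 h at 37 degrees Celsius; CCF4 readout as the 460nm/530nm ratio gave AC50 values.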

Assay [16] concerns the target Cytochrome P450 2C9 (Homo sapiens) (UniProt P11712). The assay can be described thus: qHTS Assay for Inhibitors and Substrates of Cytochrome P450 2C9 (AID 883; active = well fitted curve in the direction sought with a large enough effect; an effect the other way counts as inactive or inconclusive; note: % is set by controls: 0 for no effect and ±100 for the full control effect; nearly all actives have a fitted effect of over 60% in size). The conditions noted are these: recombinant CYP2C9, luciferin-H luminescence, 60 min; series mostly up to 57.1 µM. In short, it runs like this: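 Turnover of Luciferin-H (100uM, KM) by 10nM human CYP2C9 was measured over 60 min at 37C with NADPH regeneration; inhibitors and some substrates reduce luminescence. Data normalized to sulphaphenazole 57uM.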

Setting [17] is: measured here: cell count channel max response.
The mark [18] stands for this setting: measured here: lipid channel max response.

Records with an inconclusive call do not appear. Calls of active or inactive are those of the source. Unless noted, calls come from the whole dose curve; as a rule, active = well fitted curve in either direction with a large enough effect (not every such curve was filed as active); inconclusive = small, poorly fitted or top-dose-only effect, or another doubt; inactive = flat fitted curve, though single readings scatter.

Sequence of Cytochrome P450 1A2 (Homo sapiens) (P05177 whole entry, looked up): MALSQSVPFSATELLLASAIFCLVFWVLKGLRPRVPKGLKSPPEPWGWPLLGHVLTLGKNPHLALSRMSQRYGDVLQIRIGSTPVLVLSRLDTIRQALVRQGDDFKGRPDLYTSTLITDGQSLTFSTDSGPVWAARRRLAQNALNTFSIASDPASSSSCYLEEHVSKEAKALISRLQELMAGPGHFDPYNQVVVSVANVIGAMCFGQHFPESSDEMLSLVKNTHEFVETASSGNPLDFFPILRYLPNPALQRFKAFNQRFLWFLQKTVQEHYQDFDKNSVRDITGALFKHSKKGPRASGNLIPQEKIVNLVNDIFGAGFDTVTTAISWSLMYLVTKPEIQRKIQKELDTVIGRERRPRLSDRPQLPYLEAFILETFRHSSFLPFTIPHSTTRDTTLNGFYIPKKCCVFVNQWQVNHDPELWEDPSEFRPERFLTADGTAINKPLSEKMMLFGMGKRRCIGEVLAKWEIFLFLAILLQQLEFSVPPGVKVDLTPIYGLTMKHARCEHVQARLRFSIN
Sequence of 3',5'-cyclic-AMP phosphodiesterase 4B (Homo sapiens) (Q07343 whole entry, looked up): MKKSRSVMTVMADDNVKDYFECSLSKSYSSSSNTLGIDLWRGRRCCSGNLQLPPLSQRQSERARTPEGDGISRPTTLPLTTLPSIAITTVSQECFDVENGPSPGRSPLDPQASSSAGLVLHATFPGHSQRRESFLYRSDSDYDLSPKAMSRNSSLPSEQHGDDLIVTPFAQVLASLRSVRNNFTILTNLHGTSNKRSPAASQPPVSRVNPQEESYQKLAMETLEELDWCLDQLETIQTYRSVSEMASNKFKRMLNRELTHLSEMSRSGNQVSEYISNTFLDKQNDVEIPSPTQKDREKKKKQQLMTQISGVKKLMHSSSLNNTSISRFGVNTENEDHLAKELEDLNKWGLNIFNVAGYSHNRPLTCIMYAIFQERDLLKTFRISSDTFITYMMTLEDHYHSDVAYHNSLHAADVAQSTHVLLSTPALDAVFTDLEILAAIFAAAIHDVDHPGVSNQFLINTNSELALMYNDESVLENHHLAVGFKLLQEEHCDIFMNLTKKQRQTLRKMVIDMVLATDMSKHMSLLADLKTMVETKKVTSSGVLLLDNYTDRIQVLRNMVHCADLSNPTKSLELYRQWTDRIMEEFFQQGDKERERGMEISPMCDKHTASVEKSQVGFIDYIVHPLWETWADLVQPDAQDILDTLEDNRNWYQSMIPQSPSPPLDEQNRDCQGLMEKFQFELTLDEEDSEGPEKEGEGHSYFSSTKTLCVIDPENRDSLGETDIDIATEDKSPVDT
Sequence of Glucocorticoid receptor (Homo sapiens) (P04150 whole entry, looked up, the tested form may be a part): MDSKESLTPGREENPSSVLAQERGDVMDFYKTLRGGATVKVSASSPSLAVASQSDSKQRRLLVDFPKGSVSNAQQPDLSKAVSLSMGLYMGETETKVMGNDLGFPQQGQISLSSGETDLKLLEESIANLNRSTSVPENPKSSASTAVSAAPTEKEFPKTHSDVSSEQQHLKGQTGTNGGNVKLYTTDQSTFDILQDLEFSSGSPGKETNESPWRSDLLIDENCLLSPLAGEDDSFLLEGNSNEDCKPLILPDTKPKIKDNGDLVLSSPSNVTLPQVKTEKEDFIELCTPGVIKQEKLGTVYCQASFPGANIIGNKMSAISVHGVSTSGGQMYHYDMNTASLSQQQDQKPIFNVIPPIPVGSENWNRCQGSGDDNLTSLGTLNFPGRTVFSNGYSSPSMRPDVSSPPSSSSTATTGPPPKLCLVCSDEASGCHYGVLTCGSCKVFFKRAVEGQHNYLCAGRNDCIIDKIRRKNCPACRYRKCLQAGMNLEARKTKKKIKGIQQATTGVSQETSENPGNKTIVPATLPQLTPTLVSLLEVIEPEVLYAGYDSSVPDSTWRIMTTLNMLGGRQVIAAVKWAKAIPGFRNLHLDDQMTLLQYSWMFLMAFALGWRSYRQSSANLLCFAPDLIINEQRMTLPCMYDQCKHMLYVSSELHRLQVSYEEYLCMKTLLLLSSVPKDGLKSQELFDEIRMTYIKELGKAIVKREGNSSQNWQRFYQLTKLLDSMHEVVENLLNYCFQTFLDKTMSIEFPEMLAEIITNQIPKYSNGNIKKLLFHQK
Sequence of Cytochrome P450 2C9 (Homo sapiens) (P11712 whole entry, looked up): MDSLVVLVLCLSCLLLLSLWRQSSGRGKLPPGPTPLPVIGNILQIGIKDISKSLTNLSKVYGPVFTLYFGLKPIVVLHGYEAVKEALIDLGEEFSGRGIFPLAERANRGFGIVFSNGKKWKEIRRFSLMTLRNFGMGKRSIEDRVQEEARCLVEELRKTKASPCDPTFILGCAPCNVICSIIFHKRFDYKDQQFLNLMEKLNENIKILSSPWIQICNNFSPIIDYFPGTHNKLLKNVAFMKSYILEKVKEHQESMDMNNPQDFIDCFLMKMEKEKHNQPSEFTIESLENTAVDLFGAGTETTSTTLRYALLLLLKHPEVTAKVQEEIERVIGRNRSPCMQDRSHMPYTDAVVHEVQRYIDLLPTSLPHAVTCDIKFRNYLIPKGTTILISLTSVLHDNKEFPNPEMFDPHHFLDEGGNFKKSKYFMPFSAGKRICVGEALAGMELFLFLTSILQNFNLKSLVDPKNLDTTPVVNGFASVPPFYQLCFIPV

Turning to `CC(C)NC(=O)N1CCCC2(CCN(C(=O)Oc3ccccc3)CC2)C1`, the Potency in assay [1] was > 11.4 µM (inactive); in [3] it was 12.6 µM (active); in [5], > 46 µM (inactive). The outcome in [2], in assay [4], in [6] and in assay [10] was inactive. Further, the Potency entry in assay [7] and in [8] was “inactive” throughout. Further, the activity change, negative = inhibition in assay [9] is 6.21% (inactive). For the same compound, the results for the max response in [9] (setting [17]) and in assay [9] (setting [18]) were 27.7% and 29.9%, respectively.

`CC[C@]12CCCN3CCC4(c5ccccc5NC4C(C(=O)O)C1)C32` (some centres not stated): the outcome in [10] was inactive.

Consider `N#Cc1ccc(CN2CC[C@@]3(CCCN(C(=O)Oc4ccccc4)C3)C2)cc1`, for which the Potency in assay [11] was > 20 µM (inactive); in assay [1], > 11.4 µM (inactive); in assay [5], > 46 µM (inactive); in assay [13], 7.94 µM (active); in [14], 3.16 µM (active). Further, the result in assay [2], in [4], in [6] and in assay [10] was inactive. For the same compound, the activity change, negative = inhibition is -16.4% (inactive) in assay [12] and 4.98% (inactive) in assay [9]. The Potency result in [8] is “inactive”. The max response in assay [9] (setting [17]) is 20.4%; in [9] (setting [18]), 28.4%.

`COc1ccccc1CN1CC[C@@]2(CCCN(C(=O)Oc3ccccc3)C2)C1`: the figures for the Potency in [11], in assay [3] and in [5] were > 20 µM (inactive), 10 µM (active) and > 46 µM (inactive), respectively. In addition, the result in assay [2], in assay [4], in assay [6] and in assay [10] was inactive. Besides, the Potency result in assay [7] and in assay [8] was “inactive” in each case. Further, the activity change, negative = inhibition in assay [9] is 7.75% (inactive). Besides, the max response amounted to 2.61% in [9] (setting [17]) and 13.6% in [9] (setting [18]).

For the compound `O=C(Oc1ccccc1)N1CCC2(CC1)CCN(C(c1ccccc1)c1ccccc1)CC2`, the Potency in assay [1] is > 11.4 µM (inactive); in assay [5], > 46 µM (inactive). The outcome in assay [2], in [4], in assay [6] and in assay [10] was inactive. The activity change, negative = inhibition in assay [12] was -0.91% (inactive); in assay [9], 4.05% (inactive). Further, the max response amounted to 5.73% in assay [9] (setting [17]) and 13.3% in assay [9] (setting [18]).

For `CC(n1cc(C[C@H](N)C(=O)O)c2ccccc21)n1cc(C[C@H](N)C(=O)O)c2ccccc21`, the result in assay [10] was inactive.

For the compound `CN1CCC2=C[C@@H](O)[C@@H]3OC(=O)c4cc5c(cc4C3C21)OCO5` (some centres not stated), in assay [10], the outcome was inactive.

For the compound `CC(C)CN1CC2(CCN(C(=O)Oc3ccccc3)CC2)C1`, the values for the Potency in assay [1] and in assay [5] were > 11.4 µM (inactive) and > 46 µM (inactive), respectively. Besides, the outcome in assay [2], in [4], in assay [6] and in assay [10] was inactive. In addition, in [3], the Potency entry is “inactive”. Further, the figures for the activity change, negative = inhibition in assay [12] and in [9] were -14.8% (inactive) and 2.95% (inactive), respectively. For the same compound, in assay [15], the activation was -12.9% (inactive). In addition, the max response in assay [9] (setting [17]) is -4.14%; in assay [9] (setting [18]), 1.27%.

In the case of `CCOC(=O)c1ncc2[nH]c3ccc(OCc4ccccc4)cc3c2c1COC`, the outcome in [10] was inactive.

Regarding `COC(=O)N1CCC2(CCCN(C)C2)CC1`, the Potency was > 11.4 µM (inactive) in assay [1] and > 46 µM (inactive) in [5]. In addition, the result in assay [2], in [4] and in assay [10] was inactive. Moreover, the Potency entry in assay [3] and in assay [7] was “inactive” in each case. Besides, the activity change, negative = inhibition in [9] is 0.789% (inactive). Besides, the max response was 6.44% in [9] (setting [17]) and 8.69% in assay [9] (setting [18]).

In the case of `CC(C)NC(=O)N1CC[C@@]2(CCCNC2)C1`, the Potency is > 11.4 µM (inactive) in [1] and > 46 µM (inactive) in assay [5]. Also, the outcome in [2], in assay [4], in assay [6] and in [10] was inactive. In addition, the Potency result in assay [3], in assay [16], in assay [13] and in [14] was “inactive” throughout. In assay [9], the activity change, negative = inhibition is 0.953% (inactive). Also, the max response is 13.7% in [9] (setting [17]) and 18.1% in [9] (setting [18]).
